Inconclusive results are not listed. Calls of active or inactive are those of the source. Unless noted, the call rests on the fitted dose curve; in most records, active means well fitted curve in the direction sought with a large enough effect in the repeat runs; inconclusive means weak or mixed curves; inactive means no such curve, though single readings can be large; an effect the other way counts as inactive or inconclusive.
Key:
[1] = target: Thyrotropin receptor (Homo sapiens) (UniProt P16473); experiment: qHTS assay to identify small molecule antagonists of the thyroid stimulating hormone receptor (TSHR) signaling pathway (AID 1259385; calls by dose curve; further: nearly all actives have a fitted effect of over 20% in size)
Thyrotropin receptor (Homo sapiens), sequence (P16473 whole entry, looked up): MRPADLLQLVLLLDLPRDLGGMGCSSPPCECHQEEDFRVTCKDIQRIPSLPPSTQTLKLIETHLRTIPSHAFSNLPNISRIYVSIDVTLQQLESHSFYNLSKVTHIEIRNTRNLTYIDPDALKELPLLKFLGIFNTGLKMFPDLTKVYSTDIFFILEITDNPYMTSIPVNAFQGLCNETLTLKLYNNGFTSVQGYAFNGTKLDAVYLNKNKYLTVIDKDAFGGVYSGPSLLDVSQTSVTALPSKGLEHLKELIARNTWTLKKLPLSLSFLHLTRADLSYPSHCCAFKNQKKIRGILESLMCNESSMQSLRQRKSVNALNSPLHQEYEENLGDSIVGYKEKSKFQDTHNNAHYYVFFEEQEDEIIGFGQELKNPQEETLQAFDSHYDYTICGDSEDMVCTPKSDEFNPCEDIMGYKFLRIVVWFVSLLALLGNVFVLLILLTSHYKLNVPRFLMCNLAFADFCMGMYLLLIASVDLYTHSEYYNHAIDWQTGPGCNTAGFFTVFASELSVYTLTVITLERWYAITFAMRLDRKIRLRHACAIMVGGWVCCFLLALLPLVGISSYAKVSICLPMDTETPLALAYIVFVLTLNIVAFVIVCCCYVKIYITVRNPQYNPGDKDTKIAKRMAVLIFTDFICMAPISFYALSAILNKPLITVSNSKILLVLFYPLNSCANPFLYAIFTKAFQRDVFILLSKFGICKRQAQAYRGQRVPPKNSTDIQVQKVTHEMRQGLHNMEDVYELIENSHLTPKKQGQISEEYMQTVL
Procedure, shortened: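 TSHR-HEK293 cells (800/well) plated 18 h, then compounds with Ro20-1724 and TSH at 1.5 ng/mL final, 30 min at room temperature. cAMP quantified by HTRF (cAMP-d2/anti-cAMP-cryptate, 1 h); 15 concentrations in triplicate.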

[2] = qHTS assay to identify small molecule agonists of the estrogen receptor alpha (ER-alpha) signaling pathway in the presence of an antagonist - cell viability counter screen (AID 1259386);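 further: series mostly up to about 92 µM; cells exposed to compounds for 22 h at 37 °C before the viability read; nearly all actives have a fitted effect of over 30% in size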
Procedure, shortened: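 Viability counter screen using VM7Luc4E2 (full-length ER-alpha, four ERE-luciferase). The cells were treated with compounds alongside ICI-182,780 10.0nM for 22hr, and live-cell protease fluorescence was quantified with CellTiter-Fluor.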

[3] = target: Progesterone receptor (Homo sapiens) (UniProt P06401); experiment: qHTS assay to identify small molecule agonists of the progesterone receptor (PR) signaling pathway (AID 1346784; calls by dose curve; further: nearly all actives have a fitted effect of over 30% in size)
Progesterone receptor (Homo sapiens), sequence (P06401 whole entry, looked up): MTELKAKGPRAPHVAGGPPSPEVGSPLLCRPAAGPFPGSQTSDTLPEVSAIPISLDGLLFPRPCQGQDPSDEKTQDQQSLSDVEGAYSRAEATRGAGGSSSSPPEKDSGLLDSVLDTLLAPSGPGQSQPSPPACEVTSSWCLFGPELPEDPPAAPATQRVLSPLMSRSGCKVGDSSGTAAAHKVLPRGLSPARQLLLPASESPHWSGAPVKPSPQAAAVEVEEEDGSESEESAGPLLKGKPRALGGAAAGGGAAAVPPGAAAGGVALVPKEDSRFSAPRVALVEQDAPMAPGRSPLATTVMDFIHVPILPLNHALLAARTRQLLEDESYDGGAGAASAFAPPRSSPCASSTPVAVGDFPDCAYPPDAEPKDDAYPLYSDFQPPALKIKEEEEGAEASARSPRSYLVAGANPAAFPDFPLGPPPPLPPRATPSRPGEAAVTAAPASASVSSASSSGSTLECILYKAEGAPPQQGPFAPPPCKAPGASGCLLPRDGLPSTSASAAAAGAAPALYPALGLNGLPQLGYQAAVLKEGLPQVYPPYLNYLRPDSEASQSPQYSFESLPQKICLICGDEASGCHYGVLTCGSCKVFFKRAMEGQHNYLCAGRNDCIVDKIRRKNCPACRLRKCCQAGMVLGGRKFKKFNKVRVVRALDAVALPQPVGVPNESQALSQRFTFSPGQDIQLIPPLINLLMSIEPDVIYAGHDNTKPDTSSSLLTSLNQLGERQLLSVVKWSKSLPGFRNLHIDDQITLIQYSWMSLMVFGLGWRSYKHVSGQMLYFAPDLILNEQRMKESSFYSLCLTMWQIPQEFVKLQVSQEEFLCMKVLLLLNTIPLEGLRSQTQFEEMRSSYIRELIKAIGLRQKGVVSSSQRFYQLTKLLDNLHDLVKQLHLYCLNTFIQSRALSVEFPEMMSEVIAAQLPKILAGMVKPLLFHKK
Procedure, shortened: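 Agonist qHTS: compounds pinned onto 3,000 PR-UAS-bla HEK 293T cells per well in charcoal-stripped serum medium, 16hr at 37C, then beta-lactamase activity measured by LiveBLAzer FRET fluorescence after 2 hours at room temperature.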

[4] = target: Progesterone receptor (Homo sapiens) (UniProt P06401); experiment: qHTS assay to identify small molecule antagonists of the progesterone receptor (PR) signaling pathway (AID 1346795; active means well fitted inhibition curve with a large enough effect in the signal ratio in the repeat runs, not every such curve was filed as active; the % refers to the signal ratio)
Procedure, shortened: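 Antagonist mode with agonist R5020 at 1 nM final and 16 hr incubation at 37C. Reporter was beta-lactamase driven by UAS in HEK293T (PR-UAS-bla), 2% charcoal-stripped serum; signal from LiveBLAzer FRET substrate, 2 hr at room temperature.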

[5] = qHTS assay to identify small molecule antagonists of the progesterone receptor (PR) signaling pathway - cell viability counter screen (AID 1346798); further: series mostly up to about 92 µM; nearly all actives have a fitted effect of over 50% in size
Procedure, shortened: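 Cytotoxicity read as CellTiter-Glo luminescence (30 min, room temperature) in the same wells as the beta-lactamase readout. HEK293T PR-UAS-bla cells in charcoal-stripped 2% FBS received compound and R5020, then 16 h at 37C, 5% CO2.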

[6] = qHTS assay to identify small molecule agonists of the progesterone receptor (PR) signaling pathway - cell viability counter screen (AID 1346799; calls by dose curve; further: nearly all actives have a fitted effect of over 45% in size)
Procedure, shortened: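 Cytotoxicity measured by CellTiter-Glo luminescence (30 min, RT) in the same wells as the PR beta-lactamase agonist read. Those HEK293T cells had 16 h compound treatment at 37 C in 2% charcoal-stripped FBS medium.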

[7] = qHTS assay to identify small molecule antagonists of the TGF-beta/Smad signaling pathway - cell viability counter screen (AID 1346824); further: nearly all actives have a fitted effect of over 50% in size
Procedure, shortened: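 SBE-bla HEK 293T cells, incubated overnight, then compound plus 0.25 ng/mL TGF-beta1 (stock added) for 5 hr at 37 C. Viability was read in the same wells by CellTiter-Glo luminescence after 30 min at room temperature.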

[8] = qHTS assay to identify small molecule agonists of the TGF-beta/Smad signaling pathway - cell viability counter screen (AID 1346829); further: top concentration of the series differs between compounds; nearly all actives have a fitted effect of over 45% in size
Procedure, shortened: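 Here the cytotoxicity of library compounds is measured in SBE-bla HEK 293T cells treated for 5 hr, using CellTiter-Glo added to wells already read for the beta-lactamase reporter.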

[9] = qHTS assay to identify small molecule agonists of the TGF-beta/Smad signaling pathway (AID 1346859; active means well fitted activation curve with a large enough effect in the signal ratio in the repeat runs, not every such curve was filed as active; the % refers to the signal ratio; further: series mostly up to about 77 µM)
Procedure, shortened: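 Fluorescence (ex 405 nm; em 460 and 530 nm) was read 2 h after LiveBLAzer FRET substrate at RT. The preceding compound treatment of overnight-plated SBE-bla HEK293T cells lasted 5 h at 37 C.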

[10] = target: Thyrotropin-releasing hormone receptor (Homo sapiens) (UniProt P34981); experiment: qHTS assay to identify small molecule antagonists of the thyrotropin-releasing hormone receptor (TRHR) signaling pathway (AID 1346877; active means well fitted inhibition curve with a large enough effect in the repeat runs, not every such curve was filed as active; further: series mostly up to about 51 µM)
Thyrotropin-releasing hormone receptor (Homo sapiens), sequence (P34981 whole entry, looked up): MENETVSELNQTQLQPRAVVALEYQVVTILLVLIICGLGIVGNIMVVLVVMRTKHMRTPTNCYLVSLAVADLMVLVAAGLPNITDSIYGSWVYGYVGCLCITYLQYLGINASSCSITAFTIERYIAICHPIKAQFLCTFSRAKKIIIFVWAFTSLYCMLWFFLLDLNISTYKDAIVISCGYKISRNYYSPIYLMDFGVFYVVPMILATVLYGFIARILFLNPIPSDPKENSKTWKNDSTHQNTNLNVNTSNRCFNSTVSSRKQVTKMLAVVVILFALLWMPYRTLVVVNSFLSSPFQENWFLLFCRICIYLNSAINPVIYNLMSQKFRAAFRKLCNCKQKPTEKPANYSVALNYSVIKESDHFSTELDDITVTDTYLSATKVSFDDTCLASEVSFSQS
Procedure, shortened: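 Following an 18 h incubation at 37 °C and a 2 h calcium dye load, TRHR-HEK293 cells were exposed to compound (5 min, room temperature) and challenged with TRH, 1 nM final.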

[11] = Human pregnane X receptor (PXR) small molecule agonists, qHTS cell viability counter screen (AID 1346977); further: nearly all actives have a fitted effect of over 50% in size
Procedure, shortened: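 Same-well viability read: CellTiter-Fluor added after 23 hr compound exposure, fluorescence measured 1 hr later. Cells were PXR-Luc HepG2 seeded at 2,000/well in 5% charcoal-stripped FBS medium, rested 5 hr before dosing at 37 C.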

[12] = Caspase-3/7 induction in HepG2 cells by small molecules, qHTS assay (AID 1346978); further: nearly all actives have a fitted effect of over 15% in size
Procedure, shortened: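 Wild-type HepG2 cells, 2,000/well, settled 5 hr at 37 C and 5% CO2, then compound-treated for 17 hr; caspase-3/7 activity read by luminescent Caspase-Glo 3/7 after 30 min at room temperature.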

[13] = Caspase-3/7 induction in CHO-K1 cells by small molecules, qHTS cell viability counter screen (AID 1346979); further: nearly all actives have a fitted effect of over 35% in size
Procedure, shortened: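 Cytotoxicity counter screen: CellTiter-Fluor added to compound-treated wild-type CHO-K1 cells at 16 h (37C, 5% CO2), fluorescence measured 1 h later; same wells as caspase-3/7 measurement.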

[14] = Caspase-3/7 induction in CHO-K1 cells by small molecules, qHTS assay (AID 1346980); further: nearly all actives have a fitted effect of over 15% in size
Procedure, shortened: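 Wild-type CHO-K1 cells exposed to compounds for 17hr at 37 C, 5% CO2. Caspase-3/7 activity then measured by Caspase-Glo 3/7 luminescence after 30min at room temperature.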

[15] = Caspase-3/7 induction in HepG2 cells by small molecules, qHTS cell viability counter screen (AID 1346981); further: series mostly up to about 92 µM; nearly all actives have a fitted effect of over 30% in size
Procedure, shortened: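 Viability determined by CellTiter-Fluor fluorescence in HepG2 wells also used for the luminescent Caspase-Glo 3/7 read. Compounds were present for 16 hr at 37 C, 5% CO2 before reagent addition.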

[16] = target: Nuclear receptor subfamily 1 group I member 2 (Homo sapiens) (UniProt O75469); experiment: Human pregnane X receptor (PXR) small molecule agonists, qHTS assay (AID 1346982); further: nearly all actives have a fitted effect of over 35% in size
Nuclear receptor subfamily 1 group I member 2 (Homo sapiens), sequence (O75469 whole entry, looked up): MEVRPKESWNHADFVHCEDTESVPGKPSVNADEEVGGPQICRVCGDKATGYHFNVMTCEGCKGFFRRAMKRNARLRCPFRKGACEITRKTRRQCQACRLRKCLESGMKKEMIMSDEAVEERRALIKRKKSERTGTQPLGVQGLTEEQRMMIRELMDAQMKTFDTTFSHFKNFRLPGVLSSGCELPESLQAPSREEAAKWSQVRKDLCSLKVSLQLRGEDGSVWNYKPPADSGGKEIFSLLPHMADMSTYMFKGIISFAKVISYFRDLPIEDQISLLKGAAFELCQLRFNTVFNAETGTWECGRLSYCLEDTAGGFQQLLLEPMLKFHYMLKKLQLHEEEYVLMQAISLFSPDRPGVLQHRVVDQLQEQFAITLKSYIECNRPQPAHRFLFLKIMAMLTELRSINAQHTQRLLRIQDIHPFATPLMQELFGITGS
Procedure, shortened: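 Compound-induced hPXR transactivation of a CYP3A4 luciferase reporter was scored in HepG2 PXR-Luc cells over 24 hr at 37 C, 5% CO2, by luminescence.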

[17] = target: Thyrotropin-releasing hormone receptor (Homo sapiens) (UniProt P34981); experiment: qHTS assay to identify small molecule agonists of the thyrotropin-releasing hormone receptor (TRHR) signaling pathway (AID 1346891; calls by dose curve; further: series mostly up to about 58 µM)
Procedure, shortened: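 Agonist-mode intracellular calcium readout: kinetic fluorescence over 3 min at 1 s intervals after compound addition to TRHR-HEK293 cells (18 h seeded, 2 h dye-loaded at 37 C). Fifteen concentrations, triplicates.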

[18] = target: Nuclear receptor subfamily 1 group I member 2 (Homo sapiens) (UniProt O75469); experiment: CYP3A4 induction through human pregnane X receptor (PXR) by small molecules, qHTS assay (AID 1346984); further: nearly all actives have a fitted effect of over 40% in size
Procedure, shortened: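 Readings come from a luciferase reporter: DPX-2 cells, which are HepG2 cotransfected with PXR and a CYP3A4-promoter construct, were exposed to test compounds for 24 h at 37C before One-Glo detection.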

[19] = target: Nuclear receptor subfamily 1 group I member 2 (Homo sapiens) (UniProt O75469); experiment: Human pregnane X receptor (PXR) activation by small molecules, qHTS assay (AID 1346985); further: nearly all actives have a fitted effect of over 40% in size
Procedure, shortened: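 DPX-2 cells (HepG2 co-transfected with a PXR response element and a CYP3A4-promoter luciferase construct) were seeded at 2,000 per well, rested 5 hr at 37C, then exposed to DMSO-dissolved compounds for 24 hr. Activation was read as luciferase luminescence.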
On the % scale 0 is the no-effect control and ±100 the full control effect.

CN1C(=O)N(C)C(O)C1O (centres undefined)
inactive: Potency [1] | Potency [2] | Potency [3] | Potency [4] | Potency [5] | Potency [6] | Potency [7] | outcome [8] | outcome [9] | outcome [10] | Potency [11] | Potency [12] | Potency [13] | outcome [14] | Potency [15] | Potency [16]

c1cnc(N2CCN(Cc3ccc4c(c3)OCO4)CC2)nc1
inactive: Potency [1] | Potency [2] | Potency [3] | Potency [4] | Potency [5] | Potency [6] | Potency [7] | outcome [8] | outcome [9] | outcome [10] | outcome [17] | Potency [11] | Potency [12] | Potency [13] | outcome [14] | Potency [15] | Potency [16]

Cc1cc(O)cc2c1O[C@](C)(CCC[C@H](C)CCC[C@H](C)CCCC(C)C)CC2
inactive: Potency [1] | Potency [2] | Potency [3] | Potency [4] | Potency [5] | Potency [6] | Potency [7] | outcome [8] | outcome [9] | outcome [10] | outcome [17] | Potency [11] | Potency [12] | Potency [13] | outcome [14] | Potency [15] | Potency [16] | Potency [18] | Potency [19]

ClC(Cl)(Br)Br
inactive: Potency [1] | Potency [2] | Potency [3] | Potency [4] | Potency [5] | Potency [6] | Potency [7] | outcome [8] | outcome [9] | Potency [11] | Potency [12] | Potency [13] | outcome [14] | Potency [15] | Potency [16]

Nc1cc(=O)[nH]c(N)n1
inactive: Potency [1] | Potency [2] | Potency [3] | Potency [4] | Potency [5] | Potency [6] | Potency [7] | outcome [8] | outcome [9] | outcome [10] | outcome [17] | Potency [11] | Potency [12] | Potency [13] | Potency [15] | Potency [16]

N[C@@H](C(=O)N[C@@H]1C(=O)N2C(C(=O)O)=C(Cl)CS[C@H]12)c1ccccc1
inactive: activity change, negative = inhibition [1] 1.57% [at 8.39 µM] | activity change, negative = cytotoxicity [2] -0.6% [at 8.39 µM] | activation [3] 0.163% [at 8.39 µM] | activity change, negative = inhibition [4] 5.57% [at 8.39 µM] | activity change, negative = cytotoxicity [5] 1.94% [at 8.39 µM] | activity change, negative = cytotoxicity [6] -11.1% [at 8.39 µM] | viability change, negative = cytotoxic [7] -15% [at 6.97 µM] | activity change, negative = cytotoxicity [8] -0.75% [at 6.97 µM] | activation [9] 1.83% [at 6.97 µM] | activity, negative = inhibition [10] 1.85% [at 4.65 µM] | activation [17] -0.0304% [at 5.23 µM] | activity change, negative = cytotoxicity [11] 4.82% [at 8.39 µM] | caspase activation [12] 0.709% [at 8.39 µM] | activity change, negative = cytotoxicity [13] 1.61% [at 8.39 µM] | activity change, negative = cytotoxicity [15] 4.06% [at 8.39 µM] | activation [16] -7.63% [at 8.39 µM] | Potency [18] | Potency [19]

C=C[Si](OC(=C)C)(OC(=C)C)OC(=C)C
inactive: Potency [1] | Potency [2] | Potency [3] | Potency [4] | Potency [5] | Potency [6] | Potency [7] | outcome [8] | outcome [9] | outcome [10] | outcome [17] | Potency [11] | Potency [12] | Potency [13] | outcome [14] | Potency [15] | Potency [16]

C[C@H](NC(CCc1ccccc1)C(=O)O)C(=O)N1CCC[C@H]1C(=O)O (some centres undefined)
inactive: Potency [1] | Potency [2] | Potency [3] | Potency [4] | Potency [5] | Potency [6] | Potency [7] | outcome [8] | outcome [9] | outcome [10] | Potency [11] | Potency [12] | Potency [13] | outcome [14] | Potency [15] | Potency [16]

From PubChem BioAssay (Tox21)
